Among the data in PubChem BioAssay AID624351 (Southern Research Specialized Biocontainment Screening …, 2012) are IC50 and inhibition values, retold here.

About 1,400 (58%) of roughly 2,400 compounds were called active.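 How the source made its calls: active means inhibition of 30% or more at any tested dose; inconclusive means primary hits over the limit that were never retested; inactive means the rest.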 The set was probably picked from earlier hits. Some of the results follow.

The assay is described as follows: coupled detection enzyme interference, dose response, artefact control for MgcRacGAP inhibitor project, biochemical, coupled enzyme counter-screen (AID 624351).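 Further: signal is the ADP detection kit reading of free GDP without any GAP enzyme.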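 On inhibition: 0% = median positive control wells and 100% = median negative control wells.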 The settings on record: ADP Hunter coupled enzyme counter-screen, fluorescence, no MgcRacGAP; series mostly up to 80 µM.
A word on the IC50: it is the concentration that gives 50% inhibition. Take `CC1CN(CCCCOc2ccc(Cl)c3ccccc23)CC(C)O1` (stereo not given): the IC50 entry was “inactive”. The same measure, in the same setting: the same measure for `O=C(c1ccc(F)cc1)N1CCN(C2CCCCC2)CC1`: “inactive”.

On to `CC(C(=O)NC1CCCCC1)N1CCN(C)CC1` (stereo not given), for which the IC50 result is “inactive”. Consider `COc1cc(/C=N/n2nnnc2N)ccc1O`, for which the IC50 was 18.4 µM (active). Same read-out and setting: the same measure for `C=CCn1c(SCC(=O)Nc2ccc(N(C)C)cc2)nnc1-c1cccc(C)c1`: 58.8 µM (active). Still for that read-out and setting: the same measure for `CCN(CC)c1ccc(NC(=O)c2ccc3c(c2)OCO3)cc1`: 66.8 µM (active); for `O=C1C=CC(=Nc2ccc3c(c2)Cc2ccccc2-3)O1`: “inactive”; for `O=C(c1cccc(Cl)c1)N1CCN(C2CCCCC2)CC1`: “inactive”. For the compound `O=S(=O)(NC1=NCCCCC1)c1ccc2sc(NS(=O)(=O)c3ccc4ccccc4c3)nc2c1`, the IC50 result was “inactive”. Regarding `COc1cc(C2NC(=O)C(C#N)=C(S)N2c2ccccc2)ccc1OC(C)C` (stereo not given), the IC50 entry is “inactive”. For the compound `COC(=O)C1CCN(C(=O)COC(=O)/C=C/c2ccc(O)c(OC)c2)CC1`, the half-inhibitory concentration (IC50) is 44 µM (active).

Regarding `COc1ccccc1CNCC(=O)Nc1ccc(N(C)C)cc1`, the IC50 is 63.3 µM (active). Still for that read-out and setting: the same measure for `C/C(=N\Nc1nc2ccccc2[nH]1)c1ccc(C)o1`: 82.2 µM (active).

In the case of `Oc1ccc(Cc2ccc(Cl)cc2)c(O)c1`, the IC50 was 78 µM (active). In the case of `Nc1ccc2c(c1)Cc1cc(N)c(Cl)cc1-2`, the IC50 was 8.61 µM (active). Same read-out and setting: the same measure for `CCN(CC)S(=O)(=O)c1ccc(C)c(NC(=O)CN2CCN(Cc3ccccc3)CC2)c1`: “inactive”; for `O=C(c1cccnc1)N1CCN(Cc2cccc(Br)c2)CC1`: “inactive”; for `COc1ccc2c(c1OC)C(=O)OC2CC(=O)c1ccc(O)c(O)c1` (stereo not given): 58.7 µM (active).

As for `Oc1ccc(/C=N/Nc2cccc(Cl)n2)c(O)c1`, the IC50 is 25.6 µM (active). `CCCS(=O)(=O)N1CCN(C2Cc3ccccc3C2)CC1`: the IC50 result was “inactive”.

On to `O=C(CN1CCN(c2ccc(O)cc2)CC1)NCC(=O)Nc1ccc(F)c(F)c1F`, for which the IC50 is 61.8 µM (active). Still for that read-out and setting: the same measure for `Cc1cs/c(=N\N=C\c2ccc(O)cc2)n1Cc1ccco1`: 25.9 µM (active).

For the compound `Cc1cnc(NC(=O)CN2CCN(c3ccccc3F)CC2)s1`, the IC50 result is “inactive”.

`OC1CNc2c(ccc3ccccc23)C1` (stereo not given): the IC50 was 16.5 µM (active). Take `O=C(NC(=S)Nc1cccc2c(O)cccc12)c1ccco1`: the IC50 is 42.5 µM (active). Still for that read-out and setting: the same measure for `CCOc1cc(/C=N/N2CCN(Cc3ccccc3)CC2)ccc1O`: 78.5 µM (active); for `COc1cccc(CN2CCN(Cc3cc(OC)c(OC)c(OC)c3)CC2)c1OC`: “inactive”; for `COC(=O)C1=C(C)N(Cc2ccco2)C(=O)C1`: “inactive”.

Turning to `CC(NCCCOc1cccc2ccccc12)c1ccccc1` (stereo not given), the IC50 result is “inactive”. Consider `C=CCc1cc(C=Nc2ccc(N3CCOCC3)cc2)cc(OCC)c1O`, for which the IC50 was 14.6 µM (active). On the same count and under the same terms, the same measure for `CCN1CCN(CC(=O)Nc2nc3ccccc3s2)CC1`: “inactive”; for `COc1ccc(NC(=O)c2cccc(-c3ccc(O)cc3)c2)cn1`: 41.2 µM (active); for `CC(=O)Nc1cccc2cc(O)ccc12`: 35.8 µM (active). The same measure, in the same setting: the same measure for `CC1(C)CC[C@]2(C(=O)n3ccnc3)CC[C@]3(C)[C@H](C(=O)C=C4[C@@]5(C)C=C(C#N)C(=O)C(C)(C)[C@@H]5CC[C@]43C)[C@@H]2C1`: “inactive”; for `CN(C)c1ccc(N/C=C/C(=O)C(C)(C)C)cc1`: 7.04 µM (active); for `COc1ccc(N2CCN(CC(O)COC(c3ccc(F)cc3)c3ccc(F)cc3)CC2)cc1` (stereo not given): “inactive”. In the case of `COc1ccc(NC2CCCN(C(=O)C3(C)CCCCC3)C2)cc1` (stereo not given), the IC50 was 67.2 µM (active).

Turning to `CCOc1ccc(NCc2cccn2-c2nnc(N3CCC(C(=O)NCCCN4CCCCC4)CC3)s2)cc1`, the IC50 was 68.9 µM (active).

As to `NNc1ccc([N+](=O)[O-])c2[nH][nH]c(=O)c12`, the inhibition is -1.61% [at 10 µM] (inactive). With `O=C(CC(=O)Nc1ccc(Cl)c(Cl)c1)N/N=C/c1ccc(O)cc1`, the IC50 is 66.8 µM (active). Still for that read-out and setting: the same measure for `CCCCNc1cc(NC(C)=O)cc2cc(OC)c(OC)cc12`: 52.3 µM (active); for `O=[N+]([O-])c1ccc(N2CCN(CCOCCO)CC2)c([N+](=O)[O-])c1`: “inactive”. Turning to `COc1cc(/C=N\NC(=O)C2CC3C=CC2C3)ccc1O` (stereo not given), the IC50 was 23.9 µM (active). The same measure, in the same setting: the same measure for `Oc1cc(O)cc(-c2cc3ccc(O)cc3o2)c1`: 25 µM (active). For the compound `O=C(O)c1ccccc1NS(=O)(=O)c1ccc(N/N=C/c2ccc(O)c(O)c2)c([N+](=O)[O-])c1`, the half-maximal inhibitory concentration (IC50) is 69.8 µM (active).

On to `COc1cc(/C=N/Nc2nc(C)cc(=O)[nH]2)ccc1O`, for which the IC50 is 24.9 µM (active).

Consider `COc1cc(/C=N/NC2=NCCCCC2)ccc1O`, for which the 50% inhibitory concentration (IC50) is 27.6 µM (active).

For `Cc1cc(C)n(CCC(=O)N/N=C/c2ccc(O)cc2)n1`, the IC50 was 74.1 µM (active).

Turning to `O=C(CN1CCc2ccccc2C1)Nc1ccccc1C(F)(F)F`, the IC50 entry was “inactive”. Consider `CCC(=Nc1ccc(N)cc1)C1=C(O)C(C(=O)OC)C(C)(C)CC1=O` (stereo not given), for which the IC50 was 7.76 µM (active).

For `OCC1CCCN(C(=S)Nc2ccc(Nc3ccccc3)cc2)C1` (stereo not given), the 50% inhibitory concentration (IC50) was 41.7 µM (active). Still for that read-out and setting: the same measure for `Cc1cc(-c2ccccc2)nc2c(Br)c(=O)[nH]n12`: “inactive”; for `CC1(C)CC(=O)C2=C(C1)OC1=C(C(=O)CC(C)(C)C1)C2c1ccc(O)cc1O`: “inactive”; for `COC(=O)C(C(=O)OC)C(C)C(C(=O)OC)C(=O)OC`: “inactive”. On the same count and under the same terms, the same measure for `NC(CSS(=O)(=O)O)=NCCC12CC3CC(CC(O)(C3)C1)C2`: “inactive”. Take `C/C(=N\NC(=O)CSCc1ccccc1Cl)c1cc(O)ccc1O`: the IC50 was 25.6 µM (active). On the same count and under the same terms, the same measure for `COC(=O)c1c(NC(=O)CCNCc2ccco2)sc2c1CCC2`: “inactive”; for `COc1cc(/C=C/C(=O)OCC(=O)NCc2ccc(F)cc2)ccc1O`: 40 µM (active); for `C/C(=C\C(=O)c1ccccc1)Nc1ccc(O)cc1`: 19.2 µM (active). The same measure, in the same setting: the same measure for `CN1CCN(CCCNCc2cn(CCC#N)c3ccccc23)CC1`: “inactive”.

On to `COc1cc(/C=N/Nc2ccc(C(F)(F)F)cn2)ccc1O`, for which the IC50 is 52.5 µM (active).

Consider `CCOc1cc(/C=N/NC(=O)C(=O)NCc2cccnc2)ccc1O`, for which the IC50 is 51.2 µM (active). On the same count and under the same terms, the same measure for `O=C(CNCc1ccco1)Nc1cccc(S(=O)(=O)N2CCCCC2)c1`: “inactive”. On the same count and under the same terms, the same measure for `COc1cccc(CNc2ccc3[nH]c(=O)[nH]c3c2)c1OCc1ccccc1Cl`: 83.9 µM (active); for `Cc1c(O)ccc(NC(=O)/C=C/c2ccccc2)c1C`: 37.7 µM (active); for `CCOC(=O)c1[nH]c(=S)n(Cc2ccccc2)c1C(=O)OCC`: 41.9 µM (active).

As usually defined, the inhibition is the change of the read-out against control, counted positive when it falls. Take `CC1(C)CC(=O)C=C(Nc2ccc(O)cc2)C1`: the IC50 was 25.9 µM (active). Same read-out and setting: the same measure for `CCN(CC)c1ccc(/C=N/Nc2nc(C)cc(C)n2)c(O)c1`: 65.2 µM (active); for `c1ccc(Nc2cc(Nc3ccccc3)[nH]n2)cc1`: 57.9 µM (active). The same measure, in the same setting: the same measure for `Nc1ccccc1Nc1cccc(C(F)(F)F)c1`: 78.3 µM (active).
